Rows were chosen to be rich in hits. Some 0.54% of all compounds tested hit in one or more screens of this group.
PvdQ inh – P. aeruginosa PvdQ acylase inhibition | purified PvdQ acylase, fluorescence plate reader | inhibition, % at 10 µM | hit rate 0.063% among 340,000; in the data active = inhibition above about 30%, passing the limit was not always enough
PDI turbidity – PDI (human) enzyme inhibition; P07237; PDI insulin aggregation turbidity, A650, 90 min; inhibition, % at 10 µM; hit rate 0.052% among 350,000; AID 588391;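 active = mean inhibition across replicates of 30% or more, whatever share of single replicates reach that level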
Target sequence (P07237 whole entry, looked up): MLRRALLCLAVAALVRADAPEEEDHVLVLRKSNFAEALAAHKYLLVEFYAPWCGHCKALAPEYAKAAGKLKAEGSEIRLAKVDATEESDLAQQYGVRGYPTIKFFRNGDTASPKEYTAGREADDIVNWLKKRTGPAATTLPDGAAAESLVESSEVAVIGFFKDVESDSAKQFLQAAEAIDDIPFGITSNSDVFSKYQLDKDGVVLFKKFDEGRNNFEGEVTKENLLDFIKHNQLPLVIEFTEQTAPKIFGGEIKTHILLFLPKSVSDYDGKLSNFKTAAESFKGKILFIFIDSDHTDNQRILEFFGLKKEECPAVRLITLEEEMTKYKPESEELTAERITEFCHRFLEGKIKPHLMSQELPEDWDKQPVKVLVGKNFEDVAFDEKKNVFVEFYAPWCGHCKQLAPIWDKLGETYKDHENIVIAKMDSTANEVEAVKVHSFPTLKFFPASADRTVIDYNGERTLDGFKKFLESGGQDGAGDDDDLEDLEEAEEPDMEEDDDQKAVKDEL
Rtt109 HAT inh – C. albicans Rtt109 histone acetyltransferase inhibition. inhibition, % at 34.9 µM. purified Rtt109/Vps75, ThioGlo CoA-SH fluorescence, 4 h. Q5AAJ8. hit rate 0.16% among 330,000;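 active = inhibition of at least 50% in every replicate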
Efflux pump mplx – inhibitors of Candida antifungal efflux pumps expressed in yeast | S. cerevisiae Candida pump triplex, Nile Red efflux | inhibition, % at 10 µM | AID 485275 | hit rate 0.44% among 330,000;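 active = plate passing quality check with inhibition over a set limit, or well fluorescence over plate mean plus 4 SD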;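 note: Nile Red retained in pooled yeast measured as flow cytometry median fluorescence; higher means more Nile Red kept so more efflux inhibition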
ERp5 block – ERp5 (human) disulfide isomerase inhibition; Q15084; ERp5 insulin aggregation, absorbance 650 nm, 90 min; inhibition, % at 9.99 µM; hit rate 0.05% among 350,000; AID 651711;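 active = mean replicate inhibition above about 25%, with every replicate also reaching it, limit read from the data, passing the limit was not always enough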
Cmpd fluor yeast – flagged as fluorescent in efflux inhibitor counter-screen; shares compounds with Efflux pump mplx; S. cerevisiae AD/pABC3, compound fluorescence, flow cytometry; fluorescence ratio to DMSO, % at 10 µM; hit rate 4% among 1,700; AID 588517;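 active = fluorescence ratio to DMSO above its plate's cutoff, the plate mean ratio plus 5 SD, cut at about 210% in these data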;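 note: unstained yeast with no Nile Red so the signal is compound autofluorescence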
Mdr1 pump inh – blocks the Candida albicans Mdr1 efflux pump in yeast; shares compounds with Efflux pump mplx; S. cerevisiae AD/CaMDR1, Nile Red efflux, flow cytometry; inhibition, % at 10 µM; hit rate 1% among 1,700; in the data active = inhibition above about 26%;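 note: higher means more Nile Red retained so more efflux inhibition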
Cdr2 pump inh – inhibitors of Candida albicans Cdr2 efflux pump | shares compounds with Efflux pump mplx | S. cerevisiae AD/CaCDR2, Nile Red retention, flow cytometry | Nile Red retention ratio vs DMSO, % at 10 µM | hit rate 4% among 1,700 | AID 588520; in the data active = Nile Red retention ratio vs DMSO above about 190%;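 note: higher ratio means more blocking of Cdr2 efflux of the dye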
Cdr1 pump inh – inhibitors of Candida albicans Cdr1 efflux pump. inhibition, % at 10 µM. shares compounds with Efflux pump mplx. S. cerevisiae AD/CaCDR1, Nile Red efflux, flow cytometry. hit rate 1% among 1,700;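 active = inhibition above the screen-wide mean plus twice its standard deviation, cut at about 32% in these data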
A number is an active result.

`OCC[n+]1ccc(/C=C/c2c[nH]c3ccccc23)cc1` gave PvdQ inh inactive, PDI turbidity inactive, Rtt109 HAT inh inactive, Efflux pump mplx 2.5, ERp5 block inactive, Cmpd fluor yeast 429, Mdr1 pump inh inactive, Cdr2 pump inh inactive and Cdr1 pump inh inactive.
Cc1ccc(O)c(C2=NNC(c3ccc(Cl)cc3)C2)c1 (stereo not given) was read as PvdQ inh inactive, PDI turbidity inactive, Rtt109 HAT inh inactive, Efflux pump mplx inactive and ERp5 block inactive.
Screening O=C(/C=C/c1ccccc1Cl)NCc1ccccc1 returned PvdQ inh inactive, PDI turbidity inactive, Rtt109 HAT inh inactive and Efflux pump mplx inactive.
`O=C(Cc1ccccc1)Nc1ccc(F)cc1` gave PvdQ inh inactive, PDI turbidity inactive, Rtt109 HAT inh inactive, Efflux pump mplx inactive and ERp5 block inactive.
For Cc1nn(C)cc1/C=N\NC(=O)c1csc2c1CCCC2 the results were PvdQ inh inactive, PDI turbidity inactive, Rtt109 HAT inh inactive, Efflux pump mplx 7.4, ERp5 block inactive, Cmpd fluor yeast inactive, Mdr1 pump inh inactive, Cdr2 pump inh inactive and Cdr1 pump inh inactive.
Screening Cc1c(/C=N/O)c2ccccn2c1C(=O)c1ccc(F)cc1 returned PvdQ inh inactive, PDI turbidity inactive, Rtt109 HAT inh inactive, Efflux pump mplx 1.7, ERp5 block inactive, Cmpd fluor yeast inactive, Mdr1 pump inh inactive, Cdr2 pump inh inactive and Cdr1 pump inh inactive.
`O=C(Cc1cccs1)N1CCN=C1SCc1ccccc1F` gave PvdQ inh inactive, PDI turbidity inactive, Rtt109 HAT inh inactive, Efflux pump mplx inactive and ERp5 block inactive.
CCC(=O)Nc1ccc2c(c1)OC[C@@H](C)N(Cc1cccnc1)C[C@H](C)[C@@H](OC)CN(C)C2=O was read as ERp5 block inactive.
Screening Cc1cc2nc3ccc(N(C)C)cc3nc2cc1N returned PvdQ inh inactive, PDI turbidity inactive, Rtt109 HAT inh inactive, Efflux pump mplx 1.6, Cmpd fluor yeast inactive, Mdr1 pump inh inactive, Cdr2 pump inh inactive and Cdr1 pump inh inactive.
Screening O=C(COC(=O)c1cc[n+]([O-])cc1)Nc1c(Cl)cccc1C(F)(F)F returned PvdQ inh inactive, PDI turbidity inactive, Rtt109 HAT inh inactive, Efflux pump mplx inactive and ERp5 block inactive.
`COc1ccc(OCC(=O)NC2CCCCCCC2)cc1` gave PvdQ inh inactive, PDI turbidity inactive, Rtt109 HAT inh inactive, Efflux pump mplx inactive and ERp5 block inactive.
For Cc1ccc(S(=O)(=O)N(C)C[C@H]2OCCCC[C@H](C)Oc3ccc(NS(=O)(=O)c4cn(C)cn4)cc3C(=O)N([C@H](C)CO)C[C@H]2C)cc1 the results were ERp5 block inactive.
CCC(C(=O)Nc1cc(F)ccc1F)n1nc(C)c2c(C)n(-c3ccc(C)cc3)nc2c1=O (stereo not given) was read as PvdQ inh inactive, PDI turbidity inactive, Rtt109 HAT inh inactive, Efflux pump mplx 5.0, Cmpd fluor yeast inactive, Mdr1 pump inh inactive, Cdr2 pump inh inactive and Cdr1 pump inh inactive.
O=C(Nc1ccccc1-c1nnc(SCc2ccc(Cl)cc2)o1)c1ccccc1 was read as PvdQ inh inactive, PDI turbidity inactive, Rtt109 HAT inh inactive, Efflux pump mplx 0.5, Cmpd fluor yeast inactive, Mdr1 pump inh inactive, Cdr2 pump inh inactive and Cdr1 pump inh inactive.
For COc1cccc(C(=O)COc2ccc3c(C)c(Cc4ccccc4)c(=O)oc3c2)c1 the results were PvdQ inh inactive, PDI turbidity inactive, Rtt109 HAT inh inactive, Efflux pump mplx 7.5, ERp5 block inactive, Cmpd fluor yeast inactive, Mdr1 pump inh inactive, Cdr2 pump inh inactive and Cdr1 pump inh inactive.
For O=C(NC1Cc2ccccc2C1)[C@H]1[C@H](CO)[C@H]2Cn3c(cccc3=O)[C@@H]1N2C(=O)CC1CC1 the results were ERp5 block inactive.
For Cc1ccc2c(c1)[C@H]1[C@H](CO2)[C@H](c2ccccc2)[C@]2(C)C(=O)Nc3ccc(F)cc3C(=O)N12 the results were PvdQ inh inactive, PDI turbidity inactive, Rtt109 HAT inh inactive and ERp5 block inactive.
